Compounds with a hit are over-represented: about 3.4% of the library has one in this group of screens.
esBAF inh: inhibitors of esBAF chromatin remodeling in mouse ES cells. Bmi1-luciferase knock-in reporter, 24 h; 100% = twice the neutral-well signal. reporter increase, % at 12.5 µM. hit rate 2% among 350,000; in the data active = activation above about 40%; inconclusive = no clear call, values can overlap the other calls;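 also: 0% = median of the plate's neutral control wells and 100% = double that signal; a rise in the Bmi1 reporter signal indicates esBAF inhibition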
Wnt act: activates Wnt/beta-catenin signaling in a reporter cell assay; activator, plate reader; activation, % at 9.35 µM; hit rate 1.2% among 300,000; AID 743398; in the data active = activation above about 30%, passing the limit was not always enough; inconclusive = no clear call, values can overlap the other calls;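 also: 0% = neutral control wells and 100% = positive control wells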
MITF act: MITF TRPM1 promoter activation in melanoma cells. activation, % at 12.5 µM. SK-MEL-5 TRPM1-promoter luciferase, 24 h; % of positive control, neutral wells = 0. hit rate 0.75% among 300,000;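 active = mean activation of at least 80% with every replicate also reaching 80%; inconclusive = mean reaches 80% but some replicate falls short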;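 also: 0% = neutral control wells and 100% = parthenolide positive control wells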
miR-122 sensor: blocks miR-122 activity in Huh7 sensor cells; hit rate 0.3% among 340,000; Huh7 miR-122 Renilla luciferase sensor, 48 h; neutral wells = 0, positive control = 100; activation (reporter increase), % at 12.5 µM;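 active = mean replicate activation score at least 90 and every replicate individually at or above 90; inconclusive = only one of the two criteria met; inactive = neither criterion met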;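 also: higher luciferase means less miR-122 activity so hits act as miR-122 inhibitors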
HIV Env fusion: HIV envelope-mediated fusion inhibition. AID 651610. inhibition, % at 12.3 µM. hit rate 1.1% among 360,000. HeLa-JRFL Env/CEM21 cell fusion, luciferase;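 active = mean replicate inhibition score of at least 50 and every replicate individually at or above 50; inconclusive = only one of the two criteria met; inactive = mean below 50 and not all replicates reaching 50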;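 also: 0% = plate neutral controls and 100% = maraviroc near 300 nM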
* marks the source's active call; other numbers are inactive results; i = inactive; ? = inconclusive; nt = not tested or not shown; [ ] = dose if it differs, or a comment.

SMILES	esBAF inh	Wnt act	MITF act	miR-122 sensor	HIV Env fusion
Cc1ccc(S(=O)(=O)NCc2csc(C)n2)cc1	-7.3	10.7	-6.9	6.1	-6.5
C=CCn1cccc(C(=O)Nc2ccc(OC)c(OC)c2)c1=O	nt	1.7	9.1	-0.1	22.0
CCCCSc1nc(CCC)cc(=O)[nH]1	nt	nt	nt	-6.7	-116.9
O=C(C[C@H]1CC[C@H]2[C@@H](COC[C@H](O)CN2C(=O)c2ccncc2)O1)NC1Cc2ccccc2C1	-3.6	nt	nt	-3.6[16.7 µM]	nt
C[C@H]1CN([C@@H](C)CO)C(=O)c2cccc(NC(=O)c3cnccn3)c2O[C@@H]1CN(C)C(=O)Nc1ccccc1	0.3	nt	nt	-2.8[16.7 µM]	nt
CC=Cc1ccc2n(c1=O)C[C@@H]1[C@@H](CO)[C@H](C(=O)NCC)N(CC3CCOCC3)[C@H]21 (mixture of isomers)	2.3	nt	nt	nt	nt
COC(=O)C[C@H]1CC[C@H]2[C@@H](COC[C@@H](O)CN2C(=O)Nc2cccc(F)c2)O1	49.8*	nt	nt	8.1[16.7 µM]	-113.8[16.7 µM]
Cc1ccc(-c2ccc3c(c2)O[C@H](CN(C)Cc2ccncc2)[C@@H](C)CN([C@@H](C)CO)S3(=O)=O)cc1	-6.8	nt	nt	-1.1[16.7 µM]	91.0*[16.7 µM]
COc1ccc(NC(=O)Nc2ccc3c(c2)C(=O)N([C@@H](C)CO)C[C@H](C)[C@H](CN(C)C(=O)Nc2ccc(OC)cc2)OCCCC[C@H](C)O3)cc1	-2.7	nt	nt	0.0[16.7 µM]	-6.0[16.7 µM]
c1ccc(-n2ncc3c(NCc4ccco4)ncnc32)cc1	57.2*	?	34.8	7.8	i
N#C[C@H]1[C@@H](c2ccc(C3=CCCCC3)cc2)[C@@H](CO)N1S(=O)(=O)c1ccccc1	0.5	nt	nt	nt	nt
COc1ccc(NC(=O)Nc2ccc3c(c2)C(=O)N([C@H](C)CO)C[C@H](C)[C@H](CN(C)S(=O)(=O)c2ccc(C)cc2)O3)cc1	-5.9	nt	nt	-20.4[16.7 µM]	86.7*[16.7 µM]
C[C@@H]1CN([C@@H](C)CO)C(=O)c2cccc(NS(=O)(=O)c3cccs3)c2O[C@H]1CN(C)C(=O)Nc1ccccc1	-2.5	nt	nt	0.2[16.7 µM]	-15.7[16.7 µM]
C[C@@H]1CN([C@@H](C)CO)C(=O)c2cc(NC(=O)CCC(F)(F)F)ccc2O[C@@H](C)CCCCO[C@H]1CN(C)S(=O)(=O)c1cn(C)cn1	3.2	nt	nt	3.9[16.7 µM]	25.3[16.7 µM]
CCOc1ccc(Nc2c3ccccc3nc3ccccc23)cc1	-15.0	2.2	-14.3	-2.9	-0.2
CC(C)C#Cc1ccc([C@H]2[C@@H](CO)N3CCCCN(CC4CC4)C[C@@H]23)cc1	nt	nt	nt	-25.4[16.7 µM]	nt
C[C@H]1CN([C@@H](C)CO)C(=O)c2cc(C3=CCCC3)cnc2O[C@H]1CN(C)C(=O)C1CCC1	-0.4	nt	nt	-4.1[16.7 µM]	-63.8[16.7 µM]
O=c1c2ccccc2nc(/C=C/c2ccc(Br)cc2)n1CCO	nt	3.1	nt	-2.4	14.9
Cc1ccc(S(=O)(=O)/N=C(/NC(=S)Nc2ccccc2)c2ccccc2)cc1	55.5*	?	44.3	8.9	-416.5
C[C@@H]1CN([C@@H](C)CO)C(=O)c2c(c3ccccc3n2C)-c2ccccc2CO[C@H]1CN(C)C(=O)Cc1ccccc1	1.4	nt	nt	nt	36.6[16.7 µM]
N#Cc1ccccc1NC(=O)CSC1=Nc2ccccc2C2CC=NN12 (centres undefined)	3.0	47.3*	-17.6	-2.9	15.8
CSc1ccccc1NC(=O)Nc1ccc(Cl)cc1	49.6*	-4.9	35.2	37.2	-31.5
Cc1c(C(=O)N2CCc3ccccc32)oc2c1C(=O)CC(C)(C)C2	52.5*	-1.9	?	5.5	-150.2
Cn1ccc(C(=O)NC(=S)Nc2ccc([N+](=O)[O-])cc2O)n1	69.1*	27.2	69.1	nt	-40.0
COc1ccc(-c2nnc(SCC(=O)Nc3ccccc3OC)o2)cc1	20.6	19.2	70.2	31.2	nt
SMILES	esBAF inh	Wnt act	MITF act	miR-122 sensor	HIV Env fusion
Cc1ccc(OCc2ccc([N+](=O)[O-])cc2)c([N+](=O)[O-])n1	nt	33.2*	138.8*	0.2	-160.1
O=C(Nc1ccc(Cl)cc1)c1ccc(-c2ccccn2)s1	?	38.6*	nt	4.2	-92.7
CO[C@@H]1CN(C)C(=O)c2cc(NC(C)=O)ccc2OC[C@@H](C)N(C(=O)c2cnccn2)C[C@@H]1C	-11.3	nt	nt	nt	37.4[16.7 µM]
CC(c1ccco1)N(C(=O)C12CC3(C)CC(C)(CC(C)(C3)C1)C2)c1ccccn1 (centres undefined)	-3.5	nt	nt	1.8	75.7*
COC(=O)CCNC(=O)c1ccc2nc(Cc3ccc(OC)cc3)oc2c1	2.8	6.4	4.2	5.0	5.5
Cc1ccc(NC(=O)c2sc3nc(C)cc(C)c3c2N)cc1	3.6	36.1*	83.2*	nt	-141.8
O=C(CN1CCN(Cc2ccc(Cl)cc2)C1=O)NCCCN1CCN(c2ccc(F)cc2)CC1	-27.6	nt	-16.3	-0.7	67.7*
O=C(Nc1ccccc1)NC1CCCCCCC1	nt	7.5	nt	12.6	-23.2
CCc1n[nH]c(=S)n1/N=C/c1c(O)ccc2ccccc12	-6.2	-3.2	nt	4.3	56.1*
O=c1cc(-c2ccccc2)[nH]n1-c1nc2ccccc2[nH]1	nt	nt	-13.1	-1.7	40.1
CCNC(=O)[C@@H]1[C@@H](CO)[C@@H]2Cn3c(cccc3=O)[C@@H]2N1Cc1ccccc1Cl	-1.8	nt	nt	1.0[16.7 µM]	nt
O=C(NC(=S)Nc1ccccc1N1CCN(C(=O)c2ccccc2)CC1)c1ccccc1F	6.4	-2.9	3.4	nt	58.3*
Cn1c(=O)c2c(nc(Br)n2Cc2ccccc2Cl)n(C)c1=O	-7.0	-2.2	-5.5	1.9	nt
COc1ccccc1CNc1ncnc2c1cnn2-c1ccccc1	70.8*	11.0	43.2	-1.9	-1.7
C[C@@H]1CN([C@H](C)CO)S(=O)(=O)c2ccc(-c3ccncc3)cc2O[C@@H]1CN(C)Cc1ccc(Oc2ccccc2)cc1	-14.5	nt	nt	4.5[16.7 µM]	58.7*[16.7 µM]
Cc1cc(/C=C(/C#N)C(=O)Nc2ccccc2)c(C)n1-c1cccnc1	44.3*	nt	52.1	nt	nt
CCN1[C@@H]2c3ccc(-c4ccncc4)c(=O)n3C[C@H]1[C@H](CO)[C@H]2C(=O)NCc1ccccc1	-1.0	nt	nt	12.9[16.7 µM]	nt
O=C1C(Cl)=C(Nc2ccccc2O)C(=O)N1c1ccccc1	7.2	55.2*	nt	-2.2	6.3
COc1ccccc1N1CCN(C(=O)c2cc(-c3ccccc3)on2)CC1	9.8	-0.4	9.8	1.1	2.0
CO/N=C/C(C#N)=C/c1ccc(OC)cc1	87.7*	9.0	45.8	-4.5	-13.5
O=C(Cc1ccccc1)Nc1nnc(-c2cccc([N+](=O)[O-])c2)s1	nt	-5.0	1.2	nt	2.7
CCc1nc(SCc2nc3ccccc3[nH]2)c2oc3ccccc3c2n1	5.9	nt	3.2	3.5	nt
CC(C)(C)c1cc(NC(=O)c2ccc(OC3CCCC3)cc2)no1	nt	-1.6	36.2	0.4	nt
CCN(CC)c1ccc(/C=N/NC(=O)c2c[nH]c3ccccc23)cc1	nt	nt	-4.1	nt	4.1
COc1ccc(N2C(=O)N3[C@H](c4ccc(Cl)cc4)[C@@H]4C(=O)N(C5CCCCC5)C(=O)[C@@H]4[C@]3(Cc3ccc(Cl)cc3)C2=O)cc1	3.4	-3.7	11.5	-6.1	87.7*
O=C(CCc1nnc(-c2ccccc2)o1)NC1CCCCC1	47.7*	8.4	?	1.5	-24.6
COc1cccc(C(=O)Nc2ccccc2)c1	51.6*	nt	nt	-6.3	-121.7
COc1ccc(S(=O)(=O)Nc2ccc3c(c2)C(=O)N([C@@H](C)CO)C[C@H](C)[C@@H](CN(C)Cc2ccc(Oc4ccccc4)cc2)O3)cc1	-0.9	nt	nt	-4.7[16.7 µM]	63.2*[16.7 µM]

Bioassay records as filed in PubChem BioAssay.
